From the supplement of paper PMC11732987, “Enantioselective OTUD7B fragment discovery through chemoproteomics screening and high-throughput optimisation” (Communications Chemistry, 2025)

Key:
Experiment in all cases: log2 ratio of Biotin-Ahx-Ub-VS probe labelling (fragment/DMSO); higher = less target engagement (more negative = stronger competition), active = hit call of the paper (q ≤ 0.05, log2 ratio ≤ -1)
Details in all cases: compound concentration: 200 uM; treatment time: 3 h
ALG13 = target: T1, ALG13 (UniProt Q9NP73)
T1 sequence (whole entry): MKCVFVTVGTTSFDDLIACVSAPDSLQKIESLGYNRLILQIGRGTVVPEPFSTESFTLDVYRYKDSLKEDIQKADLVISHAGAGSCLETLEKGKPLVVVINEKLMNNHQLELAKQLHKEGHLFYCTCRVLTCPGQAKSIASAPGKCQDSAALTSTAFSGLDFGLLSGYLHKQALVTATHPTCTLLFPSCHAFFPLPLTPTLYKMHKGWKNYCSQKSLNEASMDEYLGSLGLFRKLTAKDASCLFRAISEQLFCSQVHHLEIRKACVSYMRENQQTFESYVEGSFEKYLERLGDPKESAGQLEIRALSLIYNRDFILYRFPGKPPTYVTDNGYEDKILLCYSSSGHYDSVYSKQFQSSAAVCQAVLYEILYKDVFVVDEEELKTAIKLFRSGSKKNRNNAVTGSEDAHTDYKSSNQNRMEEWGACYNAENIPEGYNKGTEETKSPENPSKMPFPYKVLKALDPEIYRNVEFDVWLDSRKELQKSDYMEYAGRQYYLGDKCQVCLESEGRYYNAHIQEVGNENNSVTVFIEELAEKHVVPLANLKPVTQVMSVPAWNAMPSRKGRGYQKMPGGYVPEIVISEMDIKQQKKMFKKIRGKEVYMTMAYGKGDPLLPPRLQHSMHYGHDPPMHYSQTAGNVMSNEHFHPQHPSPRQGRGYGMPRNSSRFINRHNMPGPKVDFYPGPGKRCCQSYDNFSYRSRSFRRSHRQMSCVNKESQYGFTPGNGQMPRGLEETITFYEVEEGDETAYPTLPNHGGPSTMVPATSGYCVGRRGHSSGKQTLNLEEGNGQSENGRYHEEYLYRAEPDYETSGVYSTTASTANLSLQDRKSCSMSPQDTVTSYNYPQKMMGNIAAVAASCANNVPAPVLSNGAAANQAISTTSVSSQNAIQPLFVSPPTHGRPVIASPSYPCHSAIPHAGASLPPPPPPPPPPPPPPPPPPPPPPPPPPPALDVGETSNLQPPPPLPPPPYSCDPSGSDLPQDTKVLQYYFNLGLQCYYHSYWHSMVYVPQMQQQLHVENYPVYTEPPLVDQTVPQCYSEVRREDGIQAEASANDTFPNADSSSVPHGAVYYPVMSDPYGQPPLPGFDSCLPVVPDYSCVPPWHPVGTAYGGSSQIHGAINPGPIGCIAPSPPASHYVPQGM
How it was run: (§1)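 Average log2 ratios of fragment over vehicle were obtained by unpaired t-test from global-median-normalised Spectronaut label-free quantities. Proteins with ≥2 unique peptides were included. HEK293T lysate (495 µg per sample) was treated in triplicate with fragment at 200 µM or vehicle for 3 h, then with Biotin-Ahx-Ub-VS at 0.5 µM final for 1 h, and labelled DUBs were NeutrAvidin-enriched and run by diaPASEF LC-MS/MS.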

ATXN3 = ATXN3 (UniProt P54252)
How it was run: as §1

BAP1 = target: T2, BAP1 (UniProt Q92560)
T2 sequence (whole entry): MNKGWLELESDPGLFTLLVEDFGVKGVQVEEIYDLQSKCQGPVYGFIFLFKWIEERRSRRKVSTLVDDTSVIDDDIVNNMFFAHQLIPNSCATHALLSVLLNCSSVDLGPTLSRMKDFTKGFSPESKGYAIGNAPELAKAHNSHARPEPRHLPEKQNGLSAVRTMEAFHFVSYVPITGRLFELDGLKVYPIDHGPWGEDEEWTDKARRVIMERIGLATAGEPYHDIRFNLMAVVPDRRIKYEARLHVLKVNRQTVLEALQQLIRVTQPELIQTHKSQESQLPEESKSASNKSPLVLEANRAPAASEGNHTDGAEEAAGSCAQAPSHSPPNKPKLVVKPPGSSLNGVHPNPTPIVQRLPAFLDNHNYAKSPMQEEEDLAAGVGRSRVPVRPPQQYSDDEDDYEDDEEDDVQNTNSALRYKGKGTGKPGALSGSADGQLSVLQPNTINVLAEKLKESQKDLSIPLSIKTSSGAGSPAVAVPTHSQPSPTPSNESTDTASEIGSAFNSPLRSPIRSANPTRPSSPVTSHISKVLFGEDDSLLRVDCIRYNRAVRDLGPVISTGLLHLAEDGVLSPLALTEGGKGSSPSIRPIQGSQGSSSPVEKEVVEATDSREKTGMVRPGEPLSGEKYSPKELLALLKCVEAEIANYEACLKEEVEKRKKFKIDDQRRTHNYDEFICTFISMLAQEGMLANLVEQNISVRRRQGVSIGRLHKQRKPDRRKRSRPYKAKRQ
How it was run: as §1

EIF3F = EIF3F (UniProt O00303)
How it was run: as §1

EIF3H = EIF3H (UniProt O15372)
How it was run: as §1

FAM105A = target: T3, FAM105A (UniProt Q9NUU6)
T3 sequence (whole entry): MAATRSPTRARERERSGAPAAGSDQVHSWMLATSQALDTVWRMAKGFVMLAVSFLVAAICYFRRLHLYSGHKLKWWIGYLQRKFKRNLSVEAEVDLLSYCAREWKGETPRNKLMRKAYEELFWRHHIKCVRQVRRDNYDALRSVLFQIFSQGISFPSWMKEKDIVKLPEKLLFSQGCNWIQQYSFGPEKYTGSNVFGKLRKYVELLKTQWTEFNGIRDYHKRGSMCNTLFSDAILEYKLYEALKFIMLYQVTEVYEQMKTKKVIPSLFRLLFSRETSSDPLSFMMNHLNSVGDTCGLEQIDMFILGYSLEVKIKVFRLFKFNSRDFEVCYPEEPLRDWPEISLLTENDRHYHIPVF
How it was run: as §1

OTUB1 = OTUB1 (UniProt Q96FW1)
How it was run: as §1

OTUD4 = target: T4, OTUD4 (UniProt Q01804)
T4 sequence (whole entry): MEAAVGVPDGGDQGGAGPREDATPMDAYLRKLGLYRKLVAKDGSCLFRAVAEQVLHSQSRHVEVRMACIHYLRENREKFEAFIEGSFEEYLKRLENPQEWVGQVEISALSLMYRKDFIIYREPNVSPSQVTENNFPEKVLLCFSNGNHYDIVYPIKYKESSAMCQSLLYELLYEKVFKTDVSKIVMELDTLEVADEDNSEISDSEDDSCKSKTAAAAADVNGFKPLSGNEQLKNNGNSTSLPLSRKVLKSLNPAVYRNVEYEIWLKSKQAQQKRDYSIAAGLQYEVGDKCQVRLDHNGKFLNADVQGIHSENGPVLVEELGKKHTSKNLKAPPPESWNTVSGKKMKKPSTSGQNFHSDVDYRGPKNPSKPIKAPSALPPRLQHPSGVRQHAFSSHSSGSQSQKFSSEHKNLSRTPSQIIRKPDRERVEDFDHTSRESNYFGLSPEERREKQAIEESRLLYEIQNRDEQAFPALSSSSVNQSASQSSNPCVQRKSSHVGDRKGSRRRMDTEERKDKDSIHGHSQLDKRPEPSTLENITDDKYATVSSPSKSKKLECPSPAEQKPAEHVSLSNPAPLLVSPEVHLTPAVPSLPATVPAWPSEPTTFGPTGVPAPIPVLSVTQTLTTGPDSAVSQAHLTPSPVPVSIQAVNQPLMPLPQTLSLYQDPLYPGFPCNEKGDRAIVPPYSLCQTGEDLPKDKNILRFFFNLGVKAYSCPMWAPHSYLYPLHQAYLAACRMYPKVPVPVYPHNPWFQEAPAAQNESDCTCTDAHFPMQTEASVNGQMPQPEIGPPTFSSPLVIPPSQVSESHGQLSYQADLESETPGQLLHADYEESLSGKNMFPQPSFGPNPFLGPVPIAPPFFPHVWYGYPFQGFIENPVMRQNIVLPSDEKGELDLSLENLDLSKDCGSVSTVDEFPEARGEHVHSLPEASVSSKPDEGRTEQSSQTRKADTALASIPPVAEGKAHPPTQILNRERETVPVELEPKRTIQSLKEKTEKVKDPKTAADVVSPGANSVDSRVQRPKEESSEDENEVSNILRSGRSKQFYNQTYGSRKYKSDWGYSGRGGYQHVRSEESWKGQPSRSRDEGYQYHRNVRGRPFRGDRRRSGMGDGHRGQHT
How it was run: as §1

OTUD5 = target: T5, OTUD5 (UniProt Q96G74)
T5 sequence (whole entry): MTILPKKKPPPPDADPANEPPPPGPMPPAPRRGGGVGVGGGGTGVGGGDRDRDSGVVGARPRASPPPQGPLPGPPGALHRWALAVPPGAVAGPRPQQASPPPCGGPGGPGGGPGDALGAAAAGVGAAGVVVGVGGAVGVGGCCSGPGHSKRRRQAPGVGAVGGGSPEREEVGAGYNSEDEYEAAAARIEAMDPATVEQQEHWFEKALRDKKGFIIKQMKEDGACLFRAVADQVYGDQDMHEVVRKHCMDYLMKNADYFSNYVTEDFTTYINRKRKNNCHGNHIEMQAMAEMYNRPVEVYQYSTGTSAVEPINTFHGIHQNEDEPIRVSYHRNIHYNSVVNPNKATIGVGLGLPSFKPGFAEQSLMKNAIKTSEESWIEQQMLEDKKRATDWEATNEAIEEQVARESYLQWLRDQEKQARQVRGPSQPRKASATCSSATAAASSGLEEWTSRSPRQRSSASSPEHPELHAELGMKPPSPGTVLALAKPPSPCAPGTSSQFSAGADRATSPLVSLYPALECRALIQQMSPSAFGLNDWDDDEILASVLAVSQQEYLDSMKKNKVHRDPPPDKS
How it was run: as §1

Measured: log2 ratio of Biotin-Ahx-Ub-VS probe labelling

Sequence of ATXN3 (P54252 whole entry): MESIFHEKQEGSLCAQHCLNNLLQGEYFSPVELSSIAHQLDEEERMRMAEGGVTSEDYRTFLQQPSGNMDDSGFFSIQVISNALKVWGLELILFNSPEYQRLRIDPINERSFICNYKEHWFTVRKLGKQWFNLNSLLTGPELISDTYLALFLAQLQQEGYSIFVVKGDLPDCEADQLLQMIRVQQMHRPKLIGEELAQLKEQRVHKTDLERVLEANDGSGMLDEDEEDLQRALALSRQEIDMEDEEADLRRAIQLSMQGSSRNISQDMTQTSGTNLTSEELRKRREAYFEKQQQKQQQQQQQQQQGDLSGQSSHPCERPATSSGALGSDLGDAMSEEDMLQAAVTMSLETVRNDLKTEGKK
Sequence of EIF3H (O15372 whole entry): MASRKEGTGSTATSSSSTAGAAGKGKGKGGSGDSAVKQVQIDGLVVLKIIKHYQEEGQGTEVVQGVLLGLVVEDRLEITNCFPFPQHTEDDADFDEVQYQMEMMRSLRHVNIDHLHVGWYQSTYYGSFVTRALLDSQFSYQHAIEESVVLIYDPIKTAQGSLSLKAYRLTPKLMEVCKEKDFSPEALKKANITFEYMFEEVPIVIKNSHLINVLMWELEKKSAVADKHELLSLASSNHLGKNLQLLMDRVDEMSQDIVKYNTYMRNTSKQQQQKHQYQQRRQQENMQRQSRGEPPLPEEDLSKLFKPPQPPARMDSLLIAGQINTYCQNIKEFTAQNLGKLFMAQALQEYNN
Sequence of OTUB1 (Q96FW1 whole entry): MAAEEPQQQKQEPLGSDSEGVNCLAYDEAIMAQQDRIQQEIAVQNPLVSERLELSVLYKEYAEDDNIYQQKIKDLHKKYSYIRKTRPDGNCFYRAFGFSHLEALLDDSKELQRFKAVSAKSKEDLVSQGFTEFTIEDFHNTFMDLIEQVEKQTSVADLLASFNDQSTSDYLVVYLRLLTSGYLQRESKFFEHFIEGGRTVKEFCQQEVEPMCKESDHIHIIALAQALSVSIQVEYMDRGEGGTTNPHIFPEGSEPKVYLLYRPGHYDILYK
Sequence of EIF3F (O00303 whole entry): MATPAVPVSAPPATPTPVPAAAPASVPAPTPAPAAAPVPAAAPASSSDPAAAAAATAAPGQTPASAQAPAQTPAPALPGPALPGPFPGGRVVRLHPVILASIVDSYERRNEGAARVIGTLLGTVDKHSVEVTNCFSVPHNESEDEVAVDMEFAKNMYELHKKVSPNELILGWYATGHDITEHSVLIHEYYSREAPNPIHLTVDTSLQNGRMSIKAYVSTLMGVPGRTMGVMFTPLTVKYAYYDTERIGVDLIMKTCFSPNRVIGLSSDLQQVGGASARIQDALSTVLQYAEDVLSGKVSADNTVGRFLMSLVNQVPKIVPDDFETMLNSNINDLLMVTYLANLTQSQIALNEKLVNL

O=C(CCl)N1CCC(c2ccn[nH]2)C1 (centres undefined)
inactive: ALG13 -0.443 | ATXN3 -0.622 | BAP1 -0.721 | EIF3F -0.232 | EIF3H 0.0161 | FAM105A -0.198 | OTUB1 -0.156 | OTUD4 -0.303 | OTUD5 -0.376
